Whole data set: some 39,000 sequences, median “fluorescence intensity (a.u.)” near 4,300, cut for the highest 2% near 39,000. The sample as a whole holds a higher share of the highest values than the screen did.
What follows are sequences tested against T1, OsSMF1 (Oryza sativa, UniProt Q6ZLB0 1-436) (assay: protein-binding microarray (RPBM); PBS, 2% BSA, 51.3 ng/ul salmon testes DNA, 50 uM zinc acetate, 200 nM TF, 25 C, 1 h; high values mean tight binding). Conditions: protein: recombinant; tags: N-terminal polyhistidine and DsRed monomer fusion (pET32a); chain copies: 2; label: CyDye5-dUTP incorporated in the synthesized complementary strand; 3' TTTTT single-stranded linker to array surface; dsDNA, one strand shown.
T1 sequence: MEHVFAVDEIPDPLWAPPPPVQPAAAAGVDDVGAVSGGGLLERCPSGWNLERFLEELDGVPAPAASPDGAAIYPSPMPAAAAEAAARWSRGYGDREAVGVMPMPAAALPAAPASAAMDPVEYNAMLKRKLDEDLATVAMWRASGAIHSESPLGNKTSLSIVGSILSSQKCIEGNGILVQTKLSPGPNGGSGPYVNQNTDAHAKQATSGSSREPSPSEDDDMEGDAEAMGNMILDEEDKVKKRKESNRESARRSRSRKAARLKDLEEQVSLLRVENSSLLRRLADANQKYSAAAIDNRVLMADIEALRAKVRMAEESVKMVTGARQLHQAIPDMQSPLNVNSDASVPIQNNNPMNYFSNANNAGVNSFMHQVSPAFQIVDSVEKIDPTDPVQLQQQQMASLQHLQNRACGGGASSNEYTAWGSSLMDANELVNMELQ
Summary of the method: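 In PBS with 2% BSA, salmon testes DNA and 50 µM zinc acetate, 200 nM protein was incubated on a custom Agilent array at 25 °C for 1 h and then washed off. The array had been made double-stranded by primer extension with Cy5-dUTP and blocked with 2% BSA. The proteins were transcription factors fused N-terminally to polyhistidine and DsRed, expressed in E. coli BL21-CodonPlus and purified on Ni–NTA. The binding signal is per-feature fluorescence intensity (arbitrary units) from an Axon 4000B scanner.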

Row | Sequence | binding signal
1 | CGGCCGTGTTAAGCCTCTTCCAAAGTCAGCTGAGTTGTGCCGGAGTCACCTAGTGCAG | 5460 fluorescence intensity (a.u.)
2 | CTTATCTACTTGATATTTGCATATGTATACAGTTTTACTGCGGAGTCACCTAGTGCAG | 3220 fluorescence intensity (a.u.)
3 | CCACGGGTTCTTCCTCGATGCCTTCTCCGGCGCCGTCCGGCGGAGTCACCTAGTGCAG | 45300 fluorescence intensity (a.u.)
4 | TTAGACACGTAGGTGCCATGTCAGCCAAAACCACCGAGGGCGGAGTCACCTAGTGCAG | 17100 fluorescence intensity (a.u.)
5 | TCACATCCGAGCTGAGCTCCTGACACAGTGACACTACTGGCGGAGTCACCTAGTGCAG | 4310 fluorescence intensity (a.u.)
6 | GGGAAACGAGTCAAGCTGACGTGTGCAAGAATCTCCTACACGGAGTCACCTAGTGCAG | 13500 fluorescence intensity (a.u.)
7 | TTGCAGCATCACCTGGCGAGGCGTAGCTAGGAGATGCAGACGGAGTCACCTAGTGCAG | 40100 fluorescence intensity (a.u.)
8 | AGAGGCATGGGAGTCATGTTCAGGGTGATGGGAGATGGAGCGGAGTCACCTAGTGCAG | 3260 fluorescence intensity (a.u.)
9 | TTTTCATTTTAGTGCCACGTAAGCACCACATCGATGCCACCGGAGTCACCTAGTGCAG | 41200 fluorescence intensity (a.u.)
10 | TGTGGTGGCTGAGTCATCGTGGGATCCACGTGGGCCCCACCGGAGTCACCTAGTGCAG | 24700 fluorescence intensity (a.u.)
11 | GATCCAACACGTGTCCCCTACCCACGACACGTGGCAACCCCGGAGTCACCTAGTGCAG | 36500 fluorescence intensity (a.u.)
12 | CCTGCAGCCAGGTCCTCGTATCATAGATGACGACGACTTCCGGAGTCACCTAGTGCAG | 4660 fluorescence intensity (a.u.)
13 | CTCTGTTCACTCCACCAAACTCCTTCGATTGATCAAATGACGGAGTCACCTAGTGCAG | 47200 fluorescence intensity (a.u.)
14 | GTGCCTGACAATCCTACAGGTGAAATCAACCCCTTTCATCCGGAGTCACCTAGTGCAG | 40800 fluorescence intensity (a.u.)
15 | GGCTCGCAGAAAGGCGGACGACAAGGGCTCAGCAGGGTCACGGAGTCACCTAGTGCAG | 39500 fluorescence intensity (a.u.)
16 | CGCCGCCTGCCCCTGCGCCTGCAGCCTCTGCGCCTCCTGCCGGAGTCACCTAGTGCAG | 3560 fluorescence intensity (a.u.)
17 | ATATAAATAGGTTTCGAGGTAGAATATCAAAACAAGGATGCGGAGTCACCTAGTGCAG | 39300 fluorescence intensity (a.u.)
18 | TCGTCGCACGACCAGACCAGCAGCACCAACTCCCTTTCTGCGGAGTCACCTAGTGCAG | 3160 fluorescence intensity (a.u.)
19 | CTGTTTCAGCACCACTGAGTTCGCAGCAAATGACACAAGGCGGAGTCACCTAGTGCAG | 3340 fluorescence intensity (a.u.)
20 | ATGTCGCTGTGGCTCATCCGGCCCAAGCCCATTTCCCCACCGGAGTCACCTAGTGCAG | 29500 fluorescence intensity (a.u.)
21 | AAAGTAGTTTTACACGTAAATCGGGCGCTGACGTTATCAGCGGAGTCACCTAGTGCAG | 5310 fluorescence intensity (a.u.)

Row | Sequence | binding signal
22 | CTTGAAGGAAAACAAGTATAAGGTTCATCCTCATCATCACCGGAGTCACCTAGTGCAG | 3270 fluorescence intensity (a.u.)
23 | ATCAAAATGGCAACAAAAGGGAGTCCAAAGTGAAAATTTTCGGAGTCACCTAGTGCAG | 36100 fluorescence intensity (a.u.)
24 | CTGCCTCCTGTTCGCGCTCCACGCCACCACTGCCGACGAGCGGAGTCACCTAGTGCAG | 4300 fluorescence intensity (a.u.)
25 | ATTGGTATGGTATATTCATACCATAACATAAGAACAATAACGGAGTCACCTAGTGCAG | 21200 fluorescence intensity (a.u.)
26 | AAATGGCCTTGCACACCTTGTCATTGAAATTAAGAACAAACGGAGTCACCTAGTGCAG | 6400 fluorescence intensity (a.u.)
27 | ATCTTATGGAATCCTATGAAATTCATATGGAATGCCTAATCGGAGTCACCTAGTGCAG | 65000 fluorescence intensity (a.u.)
28 | ACGCCGCTAGTTCTTTTCTCCAGAGCAATCTGGTCAGTTCCGGAGTCACCTAGTGCAG | 59900 fluorescence intensity (a.u.)
29 | CGGCATTGACCTGGTCTTTGTTCCACGTGGCGCTTAGGTGCGGAGTCACCTAGTGCAG | 8840 fluorescence intensity (a.u.)
30 | CGATGGCTGCCACTGCCAACGTCAAGCTCCTCTCCGACGGCGGAGTCACCTAGTGCAG | 3850 fluorescence intensity (a.u.)
31 | ATGGTGGTTGTGTCTTATATTTTGGAATGGAGGGACTTATCGGAGTCACCTAGTGCAG | 21300 fluorescence intensity (a.u.)
32 | GAATCTAGTAGCTTGCATCCTTTACATCTTCTCATCCTGTCGGAGTCACCTAGTGCAG | 32700 fluorescence intensity (a.u.)
33 | GGTGTGGCGTGAGCGTGACACGGTGTCAACTGTCAAGTGTCGGAGTCACCTAGTGCAG | 3400 fluorescence intensity (a.u.)
34 | TTCCCAAAAGGAGGCCCAATGAGAACTTGTATAGTCCTATCGGAGTCACCTAGTGCAG | 19500 fluorescence intensity (a.u.)
35 | TTGTGATGTCCATGTCACATGCAGTCCATTAAGGCCCTTGCGGAGTCACCTAGTGCAG | 5190 fluorescence intensity (a.u.)
36 | GGATGGACGTGTGGGGCCTCGCCGTCAGCATTTGCTCCTTCGGAGTCACCTAGTGCAG | 4560 fluorescence intensity (a.u.)
37 | CAAGAGATAAGGAGCAATCGATCCAGCGTGGCGGCATGCACGGAGTCACCTAGTGCAG | 3470 fluorescence intensity (a.u.)
38 | CTCCCCACTCACTGCCAGGTGGGCCCACCTTGTCGGATTACGGAGTCACCTAGTGCAG | 3530 fluorescence intensity (a.u.)
39 | TTGTATTTTGGAAATATGACGCATTAGATGTTTTATATATCGGAGTCACCTAGTGCAG | 3570 fluorescence intensity (a.u.)
40 | TATATACTCTCTTCGTTTCAAAATGTTTGACGCCGTTAACCGGAGTCACCTAGTGCAG | 3670 fluorescence intensity (a.u.)
41 | CTATAATTTAAACATGTAAAGTTTACGTGTATATAAATTTCGGAGTCACCTAGTGCAG | 3160 fluorescence intensity (a.u.)
42 | GATCAAACCAGCGGCAGATGAGGGCGCAAAGAGAAAGAGCCGGAGTCACCTAGTGCAG | 4210 fluorescence intensity (a.u.)

— publication PMC7819943, “Rice protein-binding microarrays: a tool to detect cis-acting elements near promoter regions in rice”
